Our source for the Potency values is PubChem BioAssay (Tox21).

The structures appear in SMILES notation. Inconclusive results are not listed. Where a call stands in place of a potency, no number is given. Activity calls are given as the source filed them. Calls come from the whole dose curve.
Potency is the fitted concentration of half-maximal effect.

A short description of this test: qHTS assay to identify small molecule agonists of the NFkB signaling pathway - cell viability counter screen (AID 1159515). Note: nearly all actives have a fitted effect of over 55% in size. Conditions: NFkB-bla ME-180 viability, CellTiter-Glo luminescence, 5 h; series mostly up to 61 µM. In a few lines:
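NFkB-bla ME-180 cells, 2,000/well, were plated overnight at 37 C, 5% CO2, then exposed to compounds in DMSO for 5 hr. After the bla FRET read, CellTiter-Glo was added to the same wells; luminescence was read after 30 min at room temperature.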
(In qHTS, concentration-response curves come from the screen itself.)
As for `N#Cc1ccc(N(CC(N)=O)CC(F)(F)F)cc1C(F)(F)F`, the Potency entry is “inactive”.

Turning to `c1ccc(Nc2ccc(Nc3ccccc3)cc2)cc1`, the Potency entry was “inactive”. Then `CCC[CH2][Sn]([CH2]CCC)([O]C(C)=O)[O]C(C)=O`, with 11.1 µM (active); and `COc1cnc(OC)n2nc(NS(=O)(=O)c3c(OCC(F)F)cccc3C(F)(F)F)nc12`, with “inactive”; and `CCN(CC)Cc1nccn1-c1ccc([N+](=O)[O-])cc1C(=O)c1ccccc1Cl`, with “inactive”. The same measure for `O=C(N[C@@H]1N=C(c2ccccc2F)c2cccc3c2N(CC3)C1=O)c1cc2ccccc2[nH]1`: “inactive”. Then `[C-]1=CC=CC1.[Cl][Zr+2][Cl].c1cc[cH-]c1`, with “inactive”; and `Nc1ccc(Cl)cc1C(=O)c1ccccc1F`, with “inactive”; and `C1=CCC=C1`, with “inactive”. With `CCOP(=O)(Sc1ccccc1)Sc1ccccc1`, the Potency result is “inactive”. Then `O=S(=O)(O)F`, with “inactive”; and `O=[N+]([O-])c1ccc(Cl)c(Cl)c1Cl`, with “inactive”; and `CSC(C)(C)/C=N/O`, with “inactive”.

Turning to `CCNS(=O)(=O)C(F)(F)C(F)(F)C(F)(F)C(F)(F)C(F)(F)C(F)(F)C(F)(F)C(F)(F)F`, the Potency entry is “inactive”.

As for `CCN(CC)CCc1c[nH]c2ccccc12`, the Potency result is “inactive”.

With `CNC(=O)O/N=C(\C)C(C)S(C)(=O)=O` (centres undefined), the Potency result is “inactive”. For `CC(Cl)CCl` (centres undefined), the Potency entry was “inactive”.

Regarding `Cc1ccc(C)c2ccccc12`, the Potency entry was “inactive”. The same measure for `[O-][Cl+3]([O-])([O-])O`: “inactive”; for `COC(=O)c1ccccc1S(=O)(=O)NC(=O)Nc1nc(C)nc(OC)n1`: “inactive”; for `CC1CN1` (centres undefined): “inactive”. Then `c1cc[n+]2c(c1)-c1cccc[n+]1CC2`, with “inactive”; and `ClSC(Cl)(Cl)Cl`, with “inactive”.

For `O=C(Nc1ccc(F)cc1F)c1cccnc1Oc1cccc(C(F)(F)F)c1`, the Potency result was “inactive”. Then `CCC(C)c1cccc(C(C)CC)c1O` (centres undefined), with “inactive”. The same measure for `CCN(CC)CCN1C(=O)CN=C(c2ccccc2F)c2cc(Cl)ccc21`: “inactive”; for `ClCBr`: “inactive”; for `CC#C[C@]1(O)CC[C@H]2[C@@H]3C[C@H](C)C4=CC(=O)CC[C@]4(C)[C@H]3CC[C@@]21C`: “inactive”. The same measure for `COc1ccc2[nH]cc(CCN(C(C)C)C(C)C)c2c1`: “inactive”; for `CC(C)Br`: “inactive”. `O=[N+]([O-])c1ccccc1-c1ccccc1`: the Potency entry is “inactive”. As for `O=c1c2ccccc2c(=O)c2c1cc(Cl)c1[nH]c3c([nH]c12)c(Cl)cc1c(=O)c2ccccc2c(=O)c13`, the Potency result was “inactive”. Then `CC(C)C(Br)C(=O)NC(N)=O` (centres undefined), with “inactive”; and `CC[C@]1(O)CC[C@H]2[C@@H]3CCC4=CCCC[C@@H]4[C@H]3CC[C@@]21C`, with “inactive”; and `CCC1(CC)C(=O)N=C(O)NC1=O`, with “inactive”.

Turning to `CC(C)NCC(O)c1ccccc1Cl` (centres undefined), the Potency result is “inactive”. The same measure for `CC(C)N(C(=O)SC/C(Cl)=C/Cl)C(C)C`: “inactive”. Then `NC1CCC(CC2CCC(N)CC2)CC1` (centres undefined), with “inactive”.

In the case of `C=Cc1cccc(CCl)c1`, the Potency result is “inactive”.
